Source: PubChem BioAssay (NCATS)
Inconclusive results are not listed. Active and inactive are the calls of the source. Calls follow the shape of the dose curve; as a rule, active = well fitted inhibition curve with a large enough effect; inconclusive = small, poorly fitted or top-dose-only effect; inactive = flat fitted curve, though single readings scatter. Peptide text beside a SMILES is read from it.

test system: CP203; test: qHTS profiling for inhibitors of Plasmodium falciparum proliferation (AID 504749); also: nearly all actives have a fitted effect of over 60% in size;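 as to activity, negative = inhibition: 0% = DMSO vehicle and full inhibition = artemisinin control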; details: P. falciparum in erythrocytes, SYBR Green DNA, 72 h; series mostly up to 28.7 µM; activity, negative = inhibition: at the top concentration
Description: NIH National Institute of Allergy and Infectious Diseases [NIAID] NIH Chemical Genomics Center [NCGC] MLPCN Grant: None Assay Provider: Xinzhuan Su, NIAID NCGC Assay Overview: Plasmodium falciparum is a virulent malarial parasite that kills 1-2 million people worldwide each year. Transmitted by mosquitoes, the sporozoite form of the parasite enters the blood stream to infect hepatocytes, where they become merozoites that infect red blood cells (erythrocytes). Within erythrocytes, merozoites begin a […] cycle of growth and division, after which the parasite is released to infect new red blood cells. Gametocytes, which form within erythrocytes as well, circulate in the bloodstream and are ingested by the mosquito, thereby completing the life cycle. To profile malarial isolates for differential chemical responses and to identify inhibitors of malarial growth, an assay that measures P. falciparum growth and replication within erythrocytes was employed. This assay uses a DNA binding fluorescent dye (SYBR Green) to detect parasite DNA following cell lysis. Because mature erythrocytes lack DNA, only Plasmodium-derived DNA is detected.
NCGC Assay Protocol Summary: The SYBR Green viability assay was adapted from a method described previously (Plouffe et al., 2008). For screening 3 ul culture medium was dispensed into 1536 well black clear bottom plates (Aurora Biotechnologies) using a Multidrop Combi (Thermo Fisher Scientific Inc.), 23 nL compounds in DMSO were added by a pin tool (Kalypsys), and 5 ul of erythrocytes infected with P. falciparum (0.3% parasitemia, 2.5% hematocrit final concentration) were added. The plates were incubated at 37 C in a humidified incubator in 5% CO2 for 72 h, and 2 ul lysis buffer (20 mM Tris HCl, 10 mM EDTA, 0.16% saponin, 1.6% triton X, 10X SYBR Green I supplied as 10,000X […] by Invitrogen) was added to each well. The plates were mixed for 25 sec with gentle shaking and incubated overnight at room temperature in the dark. The following morning, fluorescence intensity at 485(14) nm excitation and 535(25) nm emission wavelengths was measured on an EnVision (Perkin Elmer) plate reader. Plate reads were normalized relative to the control inhibitor (0.29 uM artemisinin) and vehicle (DMSO) wells present on each plate and then corrected by an algorithm using vehicle-only control plates at the beginning and end of the compound plate stack.
Potency is read from the fitted curve at half-maximal effect.

| Structure (SMILES) | activity, negative = inhibition | Potency |
| --- | --- | --- |
| NC(=O)c1ncn(C2OC(CO)C(O)C2O)n1 (stereo not given) | -2.7% (inactive) | – |
| CC(C(=O)O)c1ccc(N2Cc3ccccc3C2=O)cc1 (stereo not given) | -3.32% (inactive) | – |
| Cc1c(C)c2c(c(C)c1O)CC[C@@](C)(CCC[C@@H](C)CCC[C@@H](C)CCCC(C)C)O2 | 0.585% (inactive) | – |
| Cc1ccccc1 | 3.5% (inactive) | – |
| CC(C)(C)C(=O)OCOC(=O)[C@@H]1N2C(=O)[C@@H](N=CN3CCCCCC3)[C@H]2SC1(C)C | 0.997% [at 12.8 µM] (inactive) | – |
| CCOC(=O)C1=C(C)NC(C)=C(C(=O)OCC)C1c1ccccc1C=CC(=O)OC(C)(C)C | – | 19000 nM (active) |
| C#C[C@]1(O)CC[C@H]2[C@@H]3CCC4=CCCC[C@@H]4[C@H]3C(=C)C[C@@]21CC | -2.44% (inactive) | – |
| C[C@]12CCC(=O)C=C1CC[C@@H]1[C@@H]2[C@@H](O)C[C@@]2(C)[C@H]1CC[C@]2(O)C(=O)COP(=O)(O)O | -3.62% (inactive) | – |
| C=CCSSSCC=C | -2.22% (inactive) | – |
| C[C@]12O[C@H](C[C@]1(O)CO)n1c3ccccc3c3c4c(c5c6ccccc6n2c5c31)CNC4=O | – | 269 nM (active) |
| CC1(C)C(C=C(Cl)Cl)C1C(=O)OCc1cccc(Oc2ccccc2)c1 (stereo not given) | -3.44% (inactive) | – |
| C[C@H]1C[C@H]2[C@@H]3CCC4=CC(=O)C=C[C@]4(C)[C@@]3(F)[C@@H](O)C[C@]2(C)[C@@]1(O)C(=O)CO | 3.85% (inactive) | – |
| C=C1C(=CC=C2CCC[C@@]3(C)[C@@H]2CC[C@H]3[C@H](C)CCCC(C)C)C[C@@H](O)C[C@@H]1O | 2.02% (inactive) | – |
| CCN(CC)Cc1cc(Nc2ccnc3cc(Cl)ccc23)ccc1O | – | 144 nM (active) |
| C#CCOc1ccc2c(C)cc(=O)oc2c1 | 4.64% (inactive) | – |
| CCCCCCCC/C=C\CCCCCCCC(=O)O | -1.73% (inactive) | – |
| O=C(O)CCC(=O)C(=O)O | 2.66% (inactive) | – |
| Cc1cc(C(=O)NNCc2ccccc2)no1 | 0.787% [at 12.8 µM] (inactive) | – |
| CC(=O)N[C@@H](CC(=O)O)C(=O)N[C@@H](CCC(=O)O)C(=O)O (Ac-Asp-Glu-OH) | 6.37% (inactive) | – |
| CC(C)=O | 2.43% (inactive) | – |

| Structure (SMILES) | activity, negative = inhibition | Potency |
| --- | --- | --- |
| CC[N+](C)(C)Cc1ccccc1Br | 5.24% [at 12.8 µM] (inactive) | – |
| CCCCCCCCCCCCCC[n+]1ccc(C)cc1 | – | 3790 nM (active) |
| CO[C@H](C(=O)[C@@H](O)[C@@H](C)O)C1Cc2cc3cc(O[C@H]4C[C@@H](O[C@H]5C[C@@H](O)[C@H](O)[C@@H](C)O5)[C@@H](O)[C@@H](C)O4)c(C)c(O)c3c(O)c2C(=O)[C@H]1O[C@H]1C[C@@H](O[C@H]2C[C@@H](O[C@H]3C[C@](C)(O)[C@H](O)[C@@H](C)O3)[C@H](O)[C@@H](C)O2)[C@H](O)[C@@H](C)O1 (stereo not given in full) | – | 2690 nM (active) |
| COC(=O)CCC(=O)CN | 1.71% (inactive) | – |
| CC1(C)S[C@@H]2[C@H](NC(=O)[C@@H](NC(=O)N3CCNC3=O)c3ccccc3)C(=O)N2[C@H]1C(=O)O | 0.545% [at 12.8 µM] (inactive) | – |
| CCCC(=O)Nc1ncnc2c1ncn2C1OC2COP(=O)(O)OC2C1OC(=O)CCC (stereo not given) | -5.45% (inactive) | – |
| CC(Cc1ccc(O)c(O)c1)C(C)Cc1ccc(O)c(O)c1 (stereo not given) | -2.91% (inactive) | – |
| CCCCCCCCCCCCCCCC(=O)OCC(COC(=O)CCCCCCCCCCCCCCC)OC(=O)CCCCCCCCCCCCCCC | -5.96% (inactive) | – |
| CC(C)N=c1cc2n(-c3ccc(Cl)cc3)c3ccccc3nc-2cc1Nc1ccc(Cl)cc1 | -11.5% [at 12.8 µM] (inactive) | – |
| O=S(=O)(O)c1cc(O)c2c(N=Nc3ccc(Nc4ccccc4)c4c(S(=O)(=O)O)cccc34)cc(S(=O)(=O)O)cc2c1 | -19.4% (inactive) | – |
| CC(=O)Oc1c(C)cc(OCC(O)CNC(C)C)c(C)c1C (stereo not given) | 7.4% (inactive) | – |
| CC(NNC(=O)c1ccccc1)c1ccccc1 (stereo not given) | 3.19% (inactive) | – |
| O=S(=O)(O)O | 8.86% (inactive) | – |
| CCC(=O)NCCC1CCc2ccc3c(c21)CCO3 (stereo not given) | -1.55% (inactive) | – |
| Cc1ccccc1OCC(O)CNCCOc1ccc(C(N)=O)cc1 (stereo not given) | 2.97% (inactive) | – |
| CCCCCCC(O)C/C=C/CCCCCCCC(=O)O (stereo not given) | -1.38% (inactive) | – |
| COC(=O)[C@H]1[C@H]2C[C@@H]3c4[nH]c5ccccc5c4CCN3C[C@H]2C[C@@H](OC(=O)c2cc(OC)c(OC)c(OC)c2)[C@@H]1OC | – | 536 nM (active) |
| CCCCC(CC)COC(=O)CC(C(=O)OCC(CC)CCCC)S(=O)(=O)O (stereo not given) | 2% (inactive) | – |
| Nc1c(N=Nc2ccc(-c3ccc(N=Nc4cc(S(=O)(=O)O)c5ccccc5c4N)cc3)cc2)cc(S(=O)(=O)O)c2ccccc12 | 1.83% (inactive) | – |
| CCNC(=O)[C@@H]1CCCN1C(=O)[C@H](CCCN=C(N)N)NC(=O)[C@H](CC(C)C)NC(=O)[C@@H](Cc1c[nH]c2ccccc12)NC(=O)[C@H](Cc1ccc(O)cc1)NC(=O)[C@H](CO)NC(=O)[C@H](Cc1c[nH]c2ccccc12)NC(=O)[C@H](Cc1cnc[nH]1)NC(=O)[C@@H]1CCC(=O)N1 | – | 6750 nM (active) |
